Experimental data taken from PubChem BioAssay (NCATS).
A number with no mark means an inactive call. Inconclusive results are not listed. Entries that show only a call come without a potency. Calls of active or inactive are those of the source. Unless noted, the call rests on the fitted dose curve; in most records, active means well fitted curve in the direction sought with a large enough effect; inconclusive means small, poorly fitted or top-dose-only effect, or another doubt; inactive means no such curve, though single readings can be large; an effect the other way counts as inactive or inconclusive.

Columns and labels:
[1] = biological target: 3',5'-cyclic-AMP phosphodiesterase 4B (Homo sapiens) (UniProt Q07343); test: qHTS Assay for Inhibitors of PDE-IV (AID 607; active means well fitted activation curve with a large enough effect in the main read-out, with a control signal flat, not every such curve was filed as active)
3',5'-cyclic-AMP phosphodiesterase 4B (Homo sapiens), sequence (Q07343 whole entry, looked up): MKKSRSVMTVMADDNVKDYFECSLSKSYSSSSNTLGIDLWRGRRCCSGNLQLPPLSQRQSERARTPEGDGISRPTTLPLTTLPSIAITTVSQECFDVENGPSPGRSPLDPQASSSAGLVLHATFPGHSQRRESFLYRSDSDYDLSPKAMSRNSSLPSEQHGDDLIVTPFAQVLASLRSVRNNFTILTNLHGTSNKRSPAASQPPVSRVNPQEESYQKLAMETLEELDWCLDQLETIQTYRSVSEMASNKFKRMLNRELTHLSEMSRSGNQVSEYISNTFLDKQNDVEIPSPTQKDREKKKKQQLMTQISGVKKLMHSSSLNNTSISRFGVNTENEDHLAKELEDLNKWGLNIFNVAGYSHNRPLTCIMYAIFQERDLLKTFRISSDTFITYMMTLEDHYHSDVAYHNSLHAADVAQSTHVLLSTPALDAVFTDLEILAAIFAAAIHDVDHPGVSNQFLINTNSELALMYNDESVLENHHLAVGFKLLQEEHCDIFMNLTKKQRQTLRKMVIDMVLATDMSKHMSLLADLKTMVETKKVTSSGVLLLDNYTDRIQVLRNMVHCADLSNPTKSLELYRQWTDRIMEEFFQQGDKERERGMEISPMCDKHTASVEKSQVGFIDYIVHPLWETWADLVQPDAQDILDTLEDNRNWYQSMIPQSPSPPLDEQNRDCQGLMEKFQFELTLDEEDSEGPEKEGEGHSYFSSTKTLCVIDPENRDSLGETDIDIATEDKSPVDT
Method in brief: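 Live HEK293 cells with a modified cyclic nucleotide-gated (CNG) channel report intracellular cAMP via membrane-potential dye fluorescence (ex 535/em 590 nm). Endogenous PDE-IV was targeted. Compounds were tested at up to 22.9 uM final; RO 20-1724 100 uM served as control.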

[2] = biological target: Cytochrome P450 2C9 (Homo sapiens) (UniProt P11712); test: qHTS Assay for Inhibitors and Substrates of Cytochrome P450 2C9 (AID 883); further: potency means the concentration at half of the fitted maximal effect; nearly all actives have a fitted effect of over 60% in size
Cytochrome P450 2C9 (Homo sapiens), sequence (P11712 whole entry, looked up): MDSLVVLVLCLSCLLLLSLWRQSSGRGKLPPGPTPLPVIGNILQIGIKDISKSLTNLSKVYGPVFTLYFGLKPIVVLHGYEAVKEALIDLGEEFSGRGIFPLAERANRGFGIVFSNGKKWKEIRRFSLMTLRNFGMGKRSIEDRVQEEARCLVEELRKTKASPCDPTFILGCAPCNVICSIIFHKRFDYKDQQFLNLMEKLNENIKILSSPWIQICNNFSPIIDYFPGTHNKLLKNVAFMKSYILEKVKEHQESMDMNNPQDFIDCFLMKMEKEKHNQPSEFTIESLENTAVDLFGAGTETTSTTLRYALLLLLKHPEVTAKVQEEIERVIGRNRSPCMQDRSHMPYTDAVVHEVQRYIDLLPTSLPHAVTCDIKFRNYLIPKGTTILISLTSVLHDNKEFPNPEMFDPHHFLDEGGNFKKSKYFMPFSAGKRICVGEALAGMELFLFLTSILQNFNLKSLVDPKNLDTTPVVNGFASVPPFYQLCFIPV
Method in brief: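 Inhibition of CYP2C9 is scored as loss of luminescence, with 57uM sulphaphenazole defining 100% inhibition. Substrate Luciferin-H is used at 100uM, equal to its KM; enzyme at 10nM in 25mM KPO4, 60 min at 37C with NADPH regeneration.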

[3] = biological target: Cytochrome P450 2D6 (Homo sapiens) (UniProt P10635); test: Cytochrome P450 family 2 subfamily D member 6 (CYP2D6) small molecule antagonists: luciferase biochemical (cell-free) qHTS assay (AID 1645840; active means well fitted curve in the direction sought with a large enough effect in the repeat runs; an effect the other way counts as inactive or inconclusive; further: series mostly up to about 57 µM; nearly all actives have a fitted effect of over 55% in size)
Cytochrome P450 2D6 (Homo sapiens), sequence (P10635 whole entry, looked up): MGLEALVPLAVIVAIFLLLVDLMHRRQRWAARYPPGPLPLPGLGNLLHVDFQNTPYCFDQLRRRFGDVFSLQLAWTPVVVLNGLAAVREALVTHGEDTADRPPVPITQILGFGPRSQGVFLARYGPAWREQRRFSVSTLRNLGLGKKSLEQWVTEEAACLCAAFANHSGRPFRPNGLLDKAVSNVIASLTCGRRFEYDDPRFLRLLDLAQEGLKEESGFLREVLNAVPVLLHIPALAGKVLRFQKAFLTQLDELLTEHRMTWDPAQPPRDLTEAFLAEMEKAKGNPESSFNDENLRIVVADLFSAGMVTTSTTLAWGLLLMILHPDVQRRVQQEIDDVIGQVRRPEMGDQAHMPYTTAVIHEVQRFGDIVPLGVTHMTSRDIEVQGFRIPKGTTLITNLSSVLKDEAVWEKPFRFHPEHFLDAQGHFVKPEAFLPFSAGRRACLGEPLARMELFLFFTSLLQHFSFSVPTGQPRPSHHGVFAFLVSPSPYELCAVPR
Method in brief: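 P450-Glo luminescent screen: recombinant CYP2D6 enzyme–proluciferin substrate mix preincubated with compound 10 min at room temperature, then NADPH regeneration added for 1 h at room temperature. Detection reagent added for 20 min; luciferin light read as relative luminescence units.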

[4] = Viability counterscreen for agonist of constitutive androstane receptor (CAR) against the NCATS DSHEA and TCM libraries (AID 1794838);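 further: HepG2 cells with CYP2B6 reporter and hCAR plus 0.75 µM PK11195 antagonist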
Method in brief: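 HepG2-CYP2B6-hCAR cells (2,500/well) treated 24 h at 37C with compounds plus 0.75 uM PK11195; viability read by CellTiter-Fluor fluorescence, Ex/Em 405/540 nm.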

[5] = HepG2 viability counterscreen (readout 2: ATP content) against the NCATS DSHEA and TCM libraries (AID 1794840)
Method in brief: (§1)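 HepG2 cells, 1,000/well, attached ~4 h, then exposed ~24 h at 37C to substances. Protease activity read by fluorescence of 25 uM GF-AFC (Ex/Em 380/510 nm) after 30 min; ATP then by CellTiter-Glo luminescence.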

[6] = HepG2 viability counterscreen (readout 1: protease activity) against the NCATS DSHEA and TCM libraries (AID 1794841);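 further: cells exposed to compounds for about 24 h before the protease read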
Method in brief: as §1

[7] = biological target: Cytochrome P450 3A4 (Homo sapiens) (UniProt P08684); test: qHTS for inhibitors of CYP3A4 against the NCATS DSHEA and TCM libraries (AID 1919971); details: recombinant CYP3A4 enzyme activity, luminescence qHTS; further: potency means the concentration at half of the fitted maximal effect
Cytochrome P450 3A4 (Homo sapiens), sequence (P08684 whole entry, looked up): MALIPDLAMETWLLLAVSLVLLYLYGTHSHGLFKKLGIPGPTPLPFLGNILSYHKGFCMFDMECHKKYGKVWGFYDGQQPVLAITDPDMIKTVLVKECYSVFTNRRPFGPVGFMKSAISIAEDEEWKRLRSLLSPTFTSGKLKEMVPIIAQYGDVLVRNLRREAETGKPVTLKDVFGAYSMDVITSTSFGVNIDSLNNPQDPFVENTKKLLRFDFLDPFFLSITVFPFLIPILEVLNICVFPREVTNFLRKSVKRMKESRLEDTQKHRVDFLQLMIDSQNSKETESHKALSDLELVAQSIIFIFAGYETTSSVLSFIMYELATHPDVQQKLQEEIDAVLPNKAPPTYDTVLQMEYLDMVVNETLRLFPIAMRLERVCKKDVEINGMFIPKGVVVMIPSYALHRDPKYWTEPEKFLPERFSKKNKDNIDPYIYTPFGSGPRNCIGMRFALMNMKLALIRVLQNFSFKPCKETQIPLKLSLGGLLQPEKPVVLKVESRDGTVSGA
Method in brief: (§2)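 Luminescent P450-Glo readout. Enzyme plus pro-luciferin substrate in manufacturer buffer (typically 100 mM KPO4); 15 min RT preincubation; 1x NADPH regenerating system, 30-45 min RT in the dark; detection reagent 30 min.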

[8] = biological target: Cytochrome P450 2D6 (Homo sapiens) (UniProt P10635); test: qHTS for inhibitors of CYP2D6 against the NCATS DSHEA and TCM libraries (AID 1919972); further: potency means the concentration at half of the fitted maximal effect
Method in brief: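 Steps: enzyme plus luciferin substrate dispensed; test substances pinned; 15 min RT; 1x NADPH regenerating solution added, 30–45 min RT protected from light; detection reagent, 30 min RT; luminescence measured. Minus-enzyme wells as background.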

[9] = biological target: Cytochrome P450 2C9 (Homo sapiens) (UniProt P11712); test: qHTS for inhibitors of CYP2C9 against the NCATS DSHEA and TCM libraries (AID 1919973); further: potency means the concentration at half of the fitted maximal effect
Method in brief: as §2

[10] = biological target: Cytochrome P450 2C19 (Homo sapiens) (UniProt P33261); test: qHTS for inhibitors of CYP2C19 against the NCATS DSHEA and TCM libraries (AID 1919974); details: CYP2C19 enzyme inhibition, luminescence qHTS;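 further: luminescence from luciferin released by CYP2C19 oxidation of a pro-luciferin substrate; potency means the concentration at half of the fitted maximal effect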
Cytochrome P450 2C19 (Homo sapiens), sequence (P33261 whole entry, looked up): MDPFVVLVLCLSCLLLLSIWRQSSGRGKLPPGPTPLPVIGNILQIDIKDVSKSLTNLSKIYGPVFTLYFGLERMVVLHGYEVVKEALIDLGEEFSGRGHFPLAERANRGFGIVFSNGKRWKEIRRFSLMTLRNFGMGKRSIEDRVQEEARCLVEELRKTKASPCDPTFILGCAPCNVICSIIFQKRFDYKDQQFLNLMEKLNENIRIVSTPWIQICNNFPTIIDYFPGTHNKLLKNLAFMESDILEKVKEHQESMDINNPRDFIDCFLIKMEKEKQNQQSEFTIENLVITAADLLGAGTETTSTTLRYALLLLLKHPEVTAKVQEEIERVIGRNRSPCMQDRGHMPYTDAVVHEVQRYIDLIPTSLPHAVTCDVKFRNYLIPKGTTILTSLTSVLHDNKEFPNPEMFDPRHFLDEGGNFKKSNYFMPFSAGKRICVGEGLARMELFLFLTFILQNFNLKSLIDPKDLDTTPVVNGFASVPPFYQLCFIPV
Method in brief: as §2

[11] = KB-3-1 P-gp reporter qHTS against the NCATS DSHEA and TCM libraries (AID 1919975)
Method in brief: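 Parental KB-3-1 cells, 500 cells/well, in DMEM with 10% FBS, exposed 72 h at 37 C to compounds in concentration-response. Viability read by CellTiter-Glo luminescence after 30 min at room temperature.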

[12] = biological target: Cytochrome P450 1A2 (Homo sapiens) (UniProt P05177); test: qHTS for inhibitors of CYPIA2 against the NCATS DSHEA and TCM libraries (AID 1919976); details: recombinant CYP1A2 enzyme activity, luminescence; further: potency means the concentration at half of the fitted maximal effect
Cytochrome P450 1A2 (Homo sapiens), sequence (P05177 whole entry, looked up): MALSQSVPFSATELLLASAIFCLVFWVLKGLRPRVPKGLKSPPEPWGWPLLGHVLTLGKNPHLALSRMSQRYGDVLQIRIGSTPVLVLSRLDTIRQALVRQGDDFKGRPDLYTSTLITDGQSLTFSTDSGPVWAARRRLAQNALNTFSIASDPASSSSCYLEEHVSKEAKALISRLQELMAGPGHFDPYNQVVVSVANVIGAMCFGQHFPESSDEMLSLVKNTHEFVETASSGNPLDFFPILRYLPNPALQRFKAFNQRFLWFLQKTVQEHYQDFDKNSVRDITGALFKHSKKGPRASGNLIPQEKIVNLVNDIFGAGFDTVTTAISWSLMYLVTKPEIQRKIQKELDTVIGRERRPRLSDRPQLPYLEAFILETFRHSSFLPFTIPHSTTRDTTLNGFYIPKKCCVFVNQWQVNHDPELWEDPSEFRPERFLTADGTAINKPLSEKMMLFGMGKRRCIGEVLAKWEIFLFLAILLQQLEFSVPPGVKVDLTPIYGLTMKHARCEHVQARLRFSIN
Method in brief: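 Human CYP1A2 with its pro-luciferin substrate in supplier buffer (typically 100 mM KPO4) was pre-incubated with compounds 15 min at RT. Reaction was started with 1x NADPH regeneration solution and run 30-45 min at RT in the dark, then luminescence was read after P450-Glo detection reagent (30 min RT).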

[13] = qHTS Counterscreen for compound interference against the NCATS DSHEA and TCM libraries (AID 1919978); details: firefly luciferase detection reagent interference, luminescence;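 further: compounds preincubated with 1 µM D-luciferin or buffer before detection reagent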
Method in brief: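 Firefly luciferase detection reagent was added after compounds (19.5 nM–39.8 uM final) had been incubated 15 min at room temperature with 1 uM D-luciferin or with 100 mM phosphate buffer alone. Luminescence was read after 30 min at room temperature.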

[14] = Dual reporter qHTS for agonist of Pregnane X Receptor (hPXR) against the NCATS DSHEA and TCM libraries: Fluorescence readout (AID 1920058)
Method in brief: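 hPXR-Luc HepG2 cells (2000/well) in phenol red-free medium with charcoal-stripped FBS attached for 5 h, then were exposed to compounds for about 24 h at 37 °C. Viability was read by CellTiter-Fluor fluorescence (Ex/Em 405/540 nm) after 1 h.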

[15] = biological target: Nuclear receptor subfamily 1 group I member 2 (Homo sapiens) (UniProt O75469); test: Dual reporter qHTS for agonist of Pregnane X Receptor (hPXR) against the NCATS DSHEA and TCM libraries: Luminescence readout (AID 1920059)
Nuclear receptor subfamily 1 group I member 2 (Homo sapiens), sequence (O75469 whole entry, looked up): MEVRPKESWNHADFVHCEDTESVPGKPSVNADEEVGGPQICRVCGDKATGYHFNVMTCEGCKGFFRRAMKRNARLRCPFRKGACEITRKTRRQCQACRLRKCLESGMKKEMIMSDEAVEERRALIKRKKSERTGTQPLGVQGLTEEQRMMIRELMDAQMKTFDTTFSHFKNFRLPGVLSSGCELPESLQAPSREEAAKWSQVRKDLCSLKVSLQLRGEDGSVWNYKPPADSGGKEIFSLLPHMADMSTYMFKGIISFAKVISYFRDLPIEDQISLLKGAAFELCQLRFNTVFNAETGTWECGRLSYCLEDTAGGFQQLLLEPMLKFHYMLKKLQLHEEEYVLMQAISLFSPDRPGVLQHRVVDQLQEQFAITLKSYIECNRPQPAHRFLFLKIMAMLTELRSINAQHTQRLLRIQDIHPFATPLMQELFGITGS
Method in brief: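 Luminescent PXR reporter read (ONE-Glo) after a CellTiter-Fluor viability read, following 24 h, 37C treatment of HepG2 cells stably carrying hPXR-Luc.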

[16] = Dual reporter qHTS for antagonist of Pregnane X Receptor (hPXR) against the NCATS DSHEA and TCM libraries: Fluorescence Readout (AID 1920061)
Method in brief: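 Rifampicin-stimulated (2 uM final) hPXR-luciferase HepG2 cells were treated for 24 h with DSNP/TCM substances. Viability came from CellTiter-Fluor fluorescence, reporter activity from ONE-Glo luminescence.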

[17] = biological target: Cytochrome P450 3A4 (Homo sapiens) (UniProt P08684); test: qHTS Assay for Inhibitors and Substrates of Cytochrome P450 3A4 (AID 884); further: potency means the concentration at half of the fitted maximal effect; nearly all actives have a fitted effect of over 50% in size
Method in brief: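 20 nM human CYP3A4 with 25 uM Luciferin-PPXE (at KM) in 200 mM KPO4, preincubated 10 min with compound; NADPH regeneration started a 60 min RT reaction. Luciferin detected by luminescence, normalized to 57 uM ketoconazole as full inhibition.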

[18] = Confirmation and Secondary Assay for Modulators of Hemoglobin Beta Chain Splicing at IVS2 705 locus (AID 930);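 further: HeLa cells stably expressing the EGFP-705 splicing reporter; series mostly up to about 46 µM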
Method in brief: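 HeLa cells stably carrying EGFP interrupted by mutant beta-globin IVS2-705 intron (CMV-driven) were seeded at 500 cells/well, treated next day with compound for 2 days at 37C; corrected splicing restores EGFP, read as total peak GFP intensity per well.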

## CC(C)=CCc1c2c(c3occ(-c4ccc(O)c(O)c4)c(=O)c3c1O)C=CC(C)(C)O2
[1]
  Potency: inactive
[2]
  Potency: 3.16 µM (active)

## COc1cc(C(=O)O)ccc1NC(=O)[C@@H]1N[C@@H](CC(C)(C)C)[C@](C#N)(c2ccc(Cl)cc2F)[C@H]1c1cccc(Cl)c1F
[3]
  Potency: inactive

## O=C(OC[C@H]1O[C@@H](OC(=O)c2cc(O)c(O)c(O)c2)[C@H](OC(=O)c2cc(O)c(O)c(O)c2)[C@@H](OC(=O)c2cc(O)c(O)c(O)c2)[C@@H]1OC(=O)c1cc(O)c(O)c(O)c1)c1cc(O)c(O)c(O)c1
[4]
  outcome: inactive
[5]
  outcome: inactive
[6]
  outcome: inactive
[7]
  Potency: 7.08 µM (active)
[8]
  Potency: 14.1 µM (active)
[9]
  Potency: 6.31 µM (active)
[10]
  Potency: 3.98 µM (active)
[11]
  outcome: inactive
[12]
  Potency: 3.55 µM (active)
[13]
  max response: 0.413%
[14]
  outcome: inactive
[15]
  outcome: inactive
[16]
  outcome: inactive

## O=C1CC(c2ccc(O)cc2)Oc2ccccc21 (stereo not drawn)
[17]
  Potency: 25.1 µM (active)
[18]
  outcome: inactive
